The list is a sample of the results.
aSyn 5UTR act – Activators via SNCA 5'UTR binding, MLPCN | alpha-synuclein 5'UTR reporter, activators screen | activity score, % (tested at 7.5 µM), hits read low | 7.1% of 300,000 active; in the data active = activity score below about -60%
The depositor's hits bear a star.

SMILES | aSyn 5UTR act
O=C(Nc1ccc(F)cc1)c1cc2cc(Cl)ccc2[nH]1 | -62*
Cn1c(=O)n(C)c2cc(NC(=O)c3cc4ccccc4o3)ccc21 | -146*
CC(SCc1ccccc1)C(=O)Nc1ccc2c(c1)OCO2 (configuration not stated) | -66*
O=C(CSC1=NCCS1)Nc1nc2c(s1)CCCC2 | -104*
Cc1ccc(-c2cn(-c3ccccc3F)c(=S)[nH]2)cc1 | -124*
N#CC(C#N)=Cc1ccc(NC(=O)c2ccc(Br)cc2)cc1 | -153*
CC(C)CC(=O)Nc1ccc2c(c1)oc1ccccc12 | -227*
O=C(NCCSCc1ccco1)Nc1cccc(Cl)c1 | -126*
COc1ccc(-c2csc(NC(=O)c3ccccc3F)c2C(=O)O)cc1 | -89*
C/C(=N\NC(=O)c1cc(-c2cccs2)nc2ccccc12)c1ccccn1 | 79
O=C(Nc1nc2c(F)cc(F)cc2s1)C1CC1 | -107*
CC1CCc2nc(NC(=O)Nc3ccc4c(c3)OCO4)sc2C1 (configuration not stated) | -123*
COc1ccc(-n2c(-c3ccc(Br)cc3)c[n+]3c2CCc2ccccc2-3)cc1 | -91*
Cc1ccc2c(c1)C(N1CCCC1=O)CC(c1ccco1)N2 (configuration not stated) | -171*
O=c1cc(-c2ccc(O)cc2)oc2ccccc12 | -138*
O=C(CNc1ccccc1)Nc1ccc(F)cc1 | -118*
COc1ccc(/C(N)=N/OC(=O)/C=C/c2ccccc2)cc1 | -88*
CC1CCc2c(sc(NC(=S)NC(=O)c3ccccc3)c2C#N)C1 (configuration not stated) | -74*
CCOc1ccc(C(=O)Nc2ccc(N3CCN(C)CC3)cc2)cc1Br | -75*
CC1=NNC(=O)/C1=C\c1cn(-c2ccccc2)nc1-c1ccc(Cl)cc1 | 98
CCS(=O)(=O)c1ncc(Cl)c(C(=O)Nc2ccc(S(=O)(=O)N(C)c3ccccc3)cc2)n1 | 78
CN(C)C(=O)CCCc1nc(-c2ccc(Cl)cc2)no1 | -111*
Cc1cc(C)cc(C(=O)O/N=C(\N)c2ccc(Br)cc2)c1 | -83*
CCCn1nnc(NC(=O)c2cccc(OCC)c2)n1 | -141*
Cc1cccc(C(=O)Nc2nnc(SCC(=O)NCc3ccco3)s2)c1 | -101*
SMILES | aSyn 5UTR act
COc1ccc2c(c1)[nH]c1c(=O)n(Cc3ccco3)cnc12 | -65*
C=CCNC(=O)CCc1nnc(C2(c3ccc(Cl)cc3)CCC2)o1 | -120*
CCc1c(-c2ccccc2)nc2sc3c(c2c1N)CCCC3 | -113*
O=C(NCCn1cc(SCc2ccccc2F)c2ccccc21)c1c(F)cccc1F | -62*
Cc1ccccc1Nc1ncnc2c1cnn2-c1ccccc1 | -112*
Cc1ccc(/C(N)=N/OC(=O)Cc2ccccc2)cc1 | -130*
NC(=O)c1cccnc1Nc1cccc([N+](=O)[O-])c1 | -109*
COC(=O)c1ccccc1NC(=O)c1noc2c1CCCC2 | -79*
N/C(=N\OC(=O)/C=C/c1ccccc1Cl)c1ccncc1 | -126*
Oc1cccc(/C=N/N2CCN(c3ccccn3)CC2)c1 | -76*
ClC(=C\c1ccccc1)/C=N/N1CCN(c2ccccn2)CC1 | -222*
O=C(Cc1ccccc1[N+](=O)[O-])NCc1ccccc1Cl | -147*
Fc1ccc(-c2nnc(-c3ccc(Cl)cc3)o2)cc1 | -194*
O=C(Nc1cccc(Cl)c1)c1cnc[nH]1 | -87*
COc1ccc(Nc2nc(-c3cc4cccc(OC)c4oc3=O)cs2)cc1 | -83*
c1ccc2sc(NC3=NCN(CC4CCCO4)CN3)nc2c1 (configuration not stated) | -86*
CCn1c(C)nc2cc(-c3nc4n(n3)Cc3ccccc3-4)ccc21 | 87
CC(C)OC(=O)/C(=C/c1ccc2c(c1)c1ccccc1n2C)NC(=O)c1ccccc1 | -146*
CN(C)c1ccc(C(=O)/C=C/c2ccco2)cc1 | -226*
S=c1[nH]cnc2sc(-c3ccccc3)cc12 | -71*
COc1ccc2cc(-c3csc(-c4cccnc4)n3)ccc2c1 | -251*
COc1cc2ccccc2cc1C(=O)Nc1nccs1 | -256*
Cc1ccc2nsnc2c1NC(=S)NC(=O)c1ccco1 | -94*
Cc1ccc(C(=O)CC(=O)c2ccc(C(C)(C)C)cc2)cc1 | -113*
COc1ccccc1-n1cnc2cc(NC(=O)c3ccco3)ccc21 | -87*
SMILES | aSyn 5UTR act
Cc1nc(SC(C)C(=O)NCC2CCCO2)c2cc(-c3ccccc3)sc2n1 (configuration not stated) | -107*
COc1cccc(N2CCN(C(=O)c3ccc(CS(=O)c4ccc(Cl)cc4)o3)CC2)c1 (configuration not stated) | 107
COc1cc(/C=N/N(C)c2ccccc2)ccc1O | -156*
O=C(O)c1ccc(-c2noc(-c3cccc(F)c3)n2)cc1 | -96*
COc1ccccc1NC(=O)Nc1ccc(C(=O)N2CCCCC2)cc1 | -99*
O=C(N/N=C\c1cc(Cl)ccc1O)c1ccc(S(=O)(=O)N2CCCCC2)cc1 | 113
O=C(Nc1cccc(-c2nc3ccccc3o2)c1)c1ccc(N2C(=O)C3C4C=CC(C4)C3C2=O)cc1 (configuration not stated) | 88
COc1ccc(C(=O)Cn2c(=N)n(C)c3ccccc32)cc1 | -62*
COc1cccc(C(=O)Nc2cc3c(cc2C(C)=O)OCCO3)c1 | -72*
O=c1c2ccccc2nc(-c2ccccc2)n1Cc1ccccc1 | -93*
CCCc1cc(C(=O)NNC(=S)Nc2cccc(C)c2)cs1 | -101*
O=C(N/N=C/c1cc2c(cc1Br)OCO2)c1c[nH]c2ccccc12 | -82*
COc1cc2c(cc1NC(=O)C(C)OC(=O)C1CC(=O)N(Cc3ccco3)C1)oc1ccccc12 (configuration not stated) | -127*
Cn1nnc2cc(NC(=O)Nc3cccc(Cl)c3)ccc21 | -151*
Cc1ccc(-n2ncc3c(SCc4cccc(C)c4)ncnc32)cc1 | -90*
Cc1ccccc1SCCNC(=O)c1ccccc1Br | -107*
CC(C)(C)c1ccc(OCc2ccc(C(=O)N/N=C/c3ccc([N+](=O)[O-])cc3)o2)cc1 | -138*
CCCCN(C)S(=O)(=O)c1ccc(C(=O)Nc2nnc(-c3cccs3)o2)cc1 | 81
Cc1cc(C(=O)COC(=O)c2ccc(Br)o2)c(C)n1C | -112*
COCCn1c(C)cc(C2=NNC(=NC3CC3)SC2)c1C | 112
COc1cc(OC)cc(C(=O)Nc2sc3c(c2C(N)=O)CCC3)c1 | -105*
O=C(C1CCCCN1S(=O)(=O)c1ccccc1[N+](=O)[O-])N1CCCC1 (configuration not stated) | -62*
COc1cccc(NC(=O)c2cc3ccccc3cc2OC)c1 | -151*
CC(C)c1ccc(NC(=S)NCc2cccs2)cc1 | -86*
Cc1ccc(NC(=O)Cc2noc3ccccc23)cc1 | -173*
SMILES | aSyn 5UTR act
COc1ccccc1OCC(=O)Nc1ccc2c(c1)OCO2 | -96*
Cc1cc(NC(=O)c2ccc(Cl)cc2Cl)no1 | -185*
c1ccc2[nH]c(-c3ccc4c(c3)OCO4)nc2c1 | 79
Cc1nonc1C1CCCN1C(=O)c1cc(COc2ccc(F)cc2F)on1 (configuration not stated) | -126*
O=c1c2ccccc2cnn1CCOc1ccccc1 | 72
CC(C)(C)n1cnc2cc(NC(=O)c3ccco3)ccc21 | -88*
CCCC(=O)Nc1ccc(N2CCCCC2)cc1 | -116*
CCCc1cc(C(=O)Nc2ccccc2C(=O)OC)no1 | -71*
CN(C)/C=N/C(=S)Nc1ccc(Br)cc1F | -108*
CC1CC(C)(C)Nc2ccc(OC(=O)c3ccco3)cc21 (configuration not stated) | 70
Cc1ccc(-c2nc(-c3nccc4ccccc34)oc2-c2ccccc2)cc1 | -137*
Nc1c(C(=O)NC2CCCC2)sc2nc(-c3cccs3)ccc12 | -74*
O=S1(=O)C=C(Sc2nnc(-c3ccccc3)o2)c2ccccc21 | -118*
Cc1occc1C(=O)N/N=C/c1ccccc1[N+](=O)[O-] | -121*

Screening results as filed in PubChem BioAssay.
